The values that follow come from PubChem BioAssay (NCI).

Molecules are shown by their SMILES. The panel holds about 79,000 compounds, 15% with a hit somewhere; the sample as a whole holds those more often. Unmarked numbers belong to inactive results. Activity calls are given as the source filed them. Cut-off read from the data, not from the text of the source: active = growth inhibition above about 70%; inactive = the rest.

A short description of test [1]: NCI Yeast Anticancer Drug Screen. Data for the rad50 strain (AID 155).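 Note: 0% = growth of vehicle-only cultures of the same strain.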 The settings on record: S. cerevisiae rad50 strain growth inhibition; at 50.0 µM; stronger effect = higher value. In short, it runs like this:
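Compounds were tested on a yeast strain with an engineered DNA damage repair alteration; the reported value is growth inhibition normalised to vehicle treatment.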

The nature of test [2]: NCI Yeast Anticancer Drug Screen. Data for the mec2-1 strain (AID 157). To be noted: S. cerevisiae mec2-1 strain, at 50.0 µM, stronger effect = higher value. In short, it runs like this: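 mec2-1 yeast strain, carrying an alteration in DNA damage repair or cell cycle control, was exposed to compounds; growth inhibition was measured relative to vehicle-treated controls.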
The nature of test [3]: NCI Yeast Anticancer Drug Screen. Data for the sgs1 mgt1 strain (AID 161).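 Note: 0% = growth of cultures given vehicle only.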 To be noted: S. cerevisiae sgs1 mgt1 strain, at 50.0 µM, stronger effect = higher value. The gist of the method: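 This yeast growth screen uses a strain with defined DNA-repair lesions; compound-treated growth is compared with vehicle-treated growth.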
Test [4] in a line: NCI Yeast Anticancer Drug Screen. Data for the cln2 rad14 strain (AID 165).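 Note: 0% = growth equal to vehicle treated cultures.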 The settings on record: S. cerevisiae cln2 rad14 strain, at 50.0 µM, stronger effect = higher value. In short, it runs like this:
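Yeast carrying cln2 and rad14 alterations (cell cycle control and DNA damage repair) were exposed to compounds. Growth inhibition was measured against vehicle-treated controls.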

The nature of test [5]: NCI Yeast Anticancer Drug Screen. Data for the bub3 strain (AID 167). To be noted: S. cerevisiae bub3 mutant strain, at 50.0 µM, stronger effect = higher value. In short, it runs like this: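 Growth of a checkpoint-deficient yeast mutant is measured after compound exposure. Values represent inhibition relative to vehicle.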
Test [6] is described as follows: NCI Yeast Anticancer Drug Screen. Data for the mlh1 rad18 strain (AID 175). The settings on record: S. cerevisiae mlh1 rad18 strain growth inhibition; at 50.0 µM; stronger effect = higher value. The gist of the method:
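Growth inhibition of the yeast strain was measured after compound exposure and expressed relative to vehicle-treated controls. The strain carries defined defects in DNA damage repair.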

Turning to `Nc1ccccc1C(=O)CC1OC(=O)c2ccccc21` (stereo not given), the growth inhibition in test [1] is 19.6%; in test [2], 12.1%; in test [3] it was 7.35%; in test [4] it was 4%; in test [5] it was 7.8%; in test [6] it was -13.7%.

Turning to `COc1cc(C(OC(C)=O)OC(C)=O)c(Cl)c(Cl)c1OC(C)=O`, the growth inhibition is 16.7% in test [1]; -2.25% in test [2]; 9.35% in test [3]; -5.3% in test [4]; 12.2% in test [5]; 18.6% in test [6].

Turning to `CC1(O)c2ccccc2-c2c1n([O-])c1ccccc1[n+]2=O` (stereo not given), the growth inhibition is 7.9% in test [1]; -6.2% in test [2]; 12.2% in test [3]; -43.9% in test [4]; -1.8% in test [5]; 3.9% in test [6].

In the case of `O=C(O)c1ccccc1CC(Cc1ccc2c(c1)CCC2)C(=O)O` (stereo not given), the growth inhibition is -7.55% in test [1]; -2.25% in test [2]; -37% in test [3]; -5.15% in test [4]; -17.6% in test [5]; -6% in test [6].

Turning to `N#CCN1CCOCCOCCN(CC#N)CCOCCOCC1`, the growth inhibition in test [1] was 3.1%; in test [2], -0.75%; in test [3], 5.75%; in test [4] it was 19.7%; in test [5], 7.4%; in test [6], 42.1%.

For `O=C1c2ccccc2C(=O)N1Cc1ccccc1`, the growth inhibition in test [1] was 3.55%; in test [2], -16.9%; in test [3] it was 6.6%; in test [4] it was 27.4%; in test [5], 0.45%; in test [6], 6.7%.

Regarding `CCC(C)(O)Cc1ccccc1Cl` (stereo not given), the growth inhibition is 30.1% in test [1]; 24.1% in test [2]; 21.9% in test [3]; 17.1% in test [4]; 7.2% in test [5]; 11.8% in test [6].

Take `CC1CCC2C(C)(C)CC3(C)CCC1C23O` (stereo not given): the growth inhibition in test [1] is 29.9%; in test [2], 45.5%; in test [3], 81% (active); in test [4], 30.4%; in test [5], 61.6%; in test [6], 83.2% (active).

For the compound `Cc1cccc(CC(CC(=O)O)C(=O)O)c1` (stereo not given), the growth inhibition in test [1] is 4.85%; in test [2], 9.45%; in test [3] it was -1.85%; in test [4], 11.6%; in test [5], -2.45%; in test [6], 1.4%.

On to `CC(=O)OC(C)C(=O)OCC1OC(OC(=O)C(C)OC(C)=O)C(OC(=O)C(C)OC(C)=O)C(OC(=O)C(C)OC(C)=O)C1OC(=O)C(C)OC(C)=O` (stereo not given), for which the growth inhibition in test [1] was 7.6%; in test [2], -13.8%; in test [3], -10.6%; in test [4], -42.4%; in test [5], -12.1%; in test [6], 7.95%.

As for `CC(Br)C(=O)n1c2ccccc2c2ccccc21` (stereo not given), the growth inhibition in test [1] is 21.6%; in test [2], 9.8%; in test [3], 19.8%; in test [4], -13.8%; in test [5], 12.2%; in test [6], 8.1%.

Take `NC(=O)C1C=Cc2ccccc21` (stereo not given): the growth inhibition in test [1] is -6.1%; in test [2] it was -19.3%; in test [3], -18.4%; in test [4], -14.1%; in test [5], -16.8%; in test [6], -35.6%.

`Fc1ccccc1-c1nc2ccccc2s1`: the growth inhibition was 45% in test [1]; 3.75% in test [2]; 19.3% in test [3]; -3.45% in test [4]; 6.05% in test [5]; 28.3% in test [6].

Regarding `Cc1cccc(C)c1NC(=O)CCC(=O)NC(N)=NC#N`, the growth inhibition is -33.1% in test [1]; -23.8% in test [2]; -25.7% in test [3]; 9.7% in test [4]; -23.8% in test [5]; -23.1% in test [6].

With `Nc1ccccc1NC(=O)c1nc2ccccc2[nH]1`, the growth inhibition was 1.55% in test [1]; 15.2% in test [2]; 19.6% in test [3]; 6% in test [4]; 7.8% in test [5]; 4.5% in test [6].

Regarding `COc1ccc(C(=O)Nc2ccn(CCOC(=O)c3ccc(OC)cc3)c(=O)n2)cc1`, the growth inhibition was -25.9% in test [1]; 16.9% in test [2]; -3.1% in test [3]; -4% in test [4]; 2.8% in test [5]; -3.55% in test [6].

Consider `Cc1ccc(-n2cc(/C(N)=N/O)c3ccccc3c2=O)cc1`, for which the growth inhibition was -29.8% in test [1]; -32.4% in test [2]; -32.8% in test [3]; -28.6% in test [4]; -22.8% in test [5]; -32.5% in test [6].

On to `COC1=C(OC)C(=O)C(C(=O)CCCCC(=O)O)=C(C)C1=O`, for which the growth inhibition in test [1] is 4.8%; in test [2], 0.5%; in test [3], 8.5%; in test [4] it was -35.4%; in test [5], 2.9%; in test [6], 13.9%.

As for `CC1(C)C(=NNC(=O)C[N+](C)(C)C)C(C)(C)C1=NNC(=O)C[N+](C)(C)C`, the growth inhibition in test [1] is -0.4%; in test [2] it was -11.9%; in test [3], -32.9%; in test [4], -46.4%; in test [5], -0.15%; in test [6] it was -13.5%.

In the case of `CCN(CC)Cc1cc(NC(C)=O)ccc1O`, the growth inhibition was -5.1% in test [1]; -13.7% in test [2]; -17.4% in test [3]; 11.1% in test [4]; -4.95% in test [5]; 2.3% in test [6].
